Legend:
[1] = target: RAF proto-oncogene serine/threonine-protein kinase (Homo sapiens) (UniProt P04049); details: at 1 µM;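 further: values are the mean percent inhibition of CRAF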
[2] = target: T1, Interleukin-1 receptor-associated kinase 4 (Homo sapiens) (UniProt Q9NWZ3); details: at 0.1 µM
T1 sequence (whole entry): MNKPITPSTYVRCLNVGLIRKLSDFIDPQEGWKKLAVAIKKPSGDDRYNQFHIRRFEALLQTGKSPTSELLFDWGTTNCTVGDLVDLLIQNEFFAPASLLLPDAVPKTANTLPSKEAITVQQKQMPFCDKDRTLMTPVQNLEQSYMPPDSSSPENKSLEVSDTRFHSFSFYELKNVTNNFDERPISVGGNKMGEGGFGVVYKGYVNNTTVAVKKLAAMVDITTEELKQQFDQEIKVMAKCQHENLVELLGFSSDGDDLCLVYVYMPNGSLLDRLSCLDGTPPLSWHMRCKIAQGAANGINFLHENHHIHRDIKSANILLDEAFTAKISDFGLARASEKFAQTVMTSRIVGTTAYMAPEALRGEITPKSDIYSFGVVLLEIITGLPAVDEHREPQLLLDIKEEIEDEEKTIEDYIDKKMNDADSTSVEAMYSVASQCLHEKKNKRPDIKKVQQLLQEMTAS

[3] = target: T1, Interleukin-1 receptor-associated kinase 4 (Homo sapiens); details: at 1 µM
[4] = target: Leucine-rich repeat serine/threonine-protein kinase 2 (Homo sapiens) (UniProt Q5S007); details: at 0.1 µM
Chain of Leucine-rich repeat serine/threonine-protein kinase 2 (Homo sapiens) (Q5S007 whole entry): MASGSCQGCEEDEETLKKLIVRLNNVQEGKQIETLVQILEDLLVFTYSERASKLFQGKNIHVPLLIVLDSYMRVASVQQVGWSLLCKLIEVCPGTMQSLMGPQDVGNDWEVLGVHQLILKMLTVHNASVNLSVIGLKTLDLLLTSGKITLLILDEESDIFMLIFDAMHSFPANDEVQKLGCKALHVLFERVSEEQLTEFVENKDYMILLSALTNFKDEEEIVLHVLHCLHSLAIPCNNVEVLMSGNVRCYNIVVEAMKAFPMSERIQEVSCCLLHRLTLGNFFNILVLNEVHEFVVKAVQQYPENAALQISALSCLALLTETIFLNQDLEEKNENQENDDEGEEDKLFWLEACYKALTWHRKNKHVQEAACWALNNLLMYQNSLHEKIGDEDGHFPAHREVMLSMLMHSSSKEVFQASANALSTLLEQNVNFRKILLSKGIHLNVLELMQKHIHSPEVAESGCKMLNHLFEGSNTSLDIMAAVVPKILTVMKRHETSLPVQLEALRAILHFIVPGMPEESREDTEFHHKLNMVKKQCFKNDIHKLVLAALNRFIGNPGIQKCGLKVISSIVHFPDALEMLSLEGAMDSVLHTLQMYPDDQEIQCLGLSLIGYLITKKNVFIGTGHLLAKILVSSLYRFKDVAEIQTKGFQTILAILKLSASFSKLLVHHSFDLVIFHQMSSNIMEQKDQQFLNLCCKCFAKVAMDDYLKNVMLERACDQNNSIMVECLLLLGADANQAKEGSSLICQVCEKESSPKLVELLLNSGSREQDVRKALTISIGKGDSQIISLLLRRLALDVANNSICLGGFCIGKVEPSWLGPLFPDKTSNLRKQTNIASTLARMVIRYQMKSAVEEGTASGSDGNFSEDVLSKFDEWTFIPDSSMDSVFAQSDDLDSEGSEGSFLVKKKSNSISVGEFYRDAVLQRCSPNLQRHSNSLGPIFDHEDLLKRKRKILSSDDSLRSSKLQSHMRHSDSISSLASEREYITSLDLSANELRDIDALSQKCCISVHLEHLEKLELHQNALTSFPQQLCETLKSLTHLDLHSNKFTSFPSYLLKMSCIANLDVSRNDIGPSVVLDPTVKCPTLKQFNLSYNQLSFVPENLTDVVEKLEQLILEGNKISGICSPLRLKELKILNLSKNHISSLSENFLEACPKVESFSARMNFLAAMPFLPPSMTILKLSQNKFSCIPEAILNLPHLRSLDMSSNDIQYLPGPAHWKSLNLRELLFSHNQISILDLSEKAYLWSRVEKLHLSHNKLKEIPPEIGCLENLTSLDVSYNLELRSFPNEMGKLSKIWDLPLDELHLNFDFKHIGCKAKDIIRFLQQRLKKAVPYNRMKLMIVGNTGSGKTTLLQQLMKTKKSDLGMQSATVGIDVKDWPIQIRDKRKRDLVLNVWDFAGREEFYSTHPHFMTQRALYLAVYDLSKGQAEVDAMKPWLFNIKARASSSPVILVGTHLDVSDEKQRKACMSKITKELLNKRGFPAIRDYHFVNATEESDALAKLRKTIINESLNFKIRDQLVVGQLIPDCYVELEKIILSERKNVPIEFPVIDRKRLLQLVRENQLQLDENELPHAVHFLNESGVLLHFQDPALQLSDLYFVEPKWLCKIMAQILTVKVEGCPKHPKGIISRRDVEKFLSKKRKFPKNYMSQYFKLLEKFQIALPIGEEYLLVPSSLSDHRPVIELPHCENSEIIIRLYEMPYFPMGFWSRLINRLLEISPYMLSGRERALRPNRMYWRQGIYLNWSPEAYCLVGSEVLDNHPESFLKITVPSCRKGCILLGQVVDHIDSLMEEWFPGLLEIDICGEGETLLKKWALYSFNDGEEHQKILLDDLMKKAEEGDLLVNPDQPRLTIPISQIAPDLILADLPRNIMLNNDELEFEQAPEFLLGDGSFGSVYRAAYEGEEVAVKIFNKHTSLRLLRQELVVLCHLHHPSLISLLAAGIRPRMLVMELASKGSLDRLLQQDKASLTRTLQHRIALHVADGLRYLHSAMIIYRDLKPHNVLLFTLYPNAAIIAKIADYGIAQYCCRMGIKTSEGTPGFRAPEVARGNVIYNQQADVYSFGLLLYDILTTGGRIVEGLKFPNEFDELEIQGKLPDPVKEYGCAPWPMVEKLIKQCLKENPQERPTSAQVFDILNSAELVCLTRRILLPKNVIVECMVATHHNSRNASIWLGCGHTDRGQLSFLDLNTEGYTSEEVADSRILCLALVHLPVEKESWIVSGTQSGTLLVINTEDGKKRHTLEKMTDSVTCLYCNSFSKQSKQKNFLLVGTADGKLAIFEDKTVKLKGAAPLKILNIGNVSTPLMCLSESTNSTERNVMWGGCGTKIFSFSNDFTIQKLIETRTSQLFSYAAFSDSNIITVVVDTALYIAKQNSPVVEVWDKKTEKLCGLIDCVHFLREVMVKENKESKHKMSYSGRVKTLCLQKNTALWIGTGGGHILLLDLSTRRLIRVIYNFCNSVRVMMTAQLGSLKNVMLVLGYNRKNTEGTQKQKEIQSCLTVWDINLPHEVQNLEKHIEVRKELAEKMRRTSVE

[5] = target: Leucine-rich repeat serine/threonine-protein kinase 2 (Homo sapiens) (UniProt Q5S007); details: at 1 µM
[6] = test system: Leucine-rich repeat serine/threonine-protein kinase 2 (Homo sapiens), Q5S007 [G2019S]; details: at 0.1 µM
Chain of Leucine-rich repeat serine/threonine-protein kinase 2 (Homo sapiens), Q5S007 [G2019S] (Q5S007 whole entry G2019S): as the sequence (Q5S007 whole entry) above, with G2019S counted along it

[7] = test system: Leucine-rich repeat serine/threonine-protein kinase 2 (Homo sapiens), Q5S007 [G2019S]; details: at 1 µM

Chain of RAF proto-oncogene serine/threonine-protein kinase (Homo sapiens) (P04049 whole entry): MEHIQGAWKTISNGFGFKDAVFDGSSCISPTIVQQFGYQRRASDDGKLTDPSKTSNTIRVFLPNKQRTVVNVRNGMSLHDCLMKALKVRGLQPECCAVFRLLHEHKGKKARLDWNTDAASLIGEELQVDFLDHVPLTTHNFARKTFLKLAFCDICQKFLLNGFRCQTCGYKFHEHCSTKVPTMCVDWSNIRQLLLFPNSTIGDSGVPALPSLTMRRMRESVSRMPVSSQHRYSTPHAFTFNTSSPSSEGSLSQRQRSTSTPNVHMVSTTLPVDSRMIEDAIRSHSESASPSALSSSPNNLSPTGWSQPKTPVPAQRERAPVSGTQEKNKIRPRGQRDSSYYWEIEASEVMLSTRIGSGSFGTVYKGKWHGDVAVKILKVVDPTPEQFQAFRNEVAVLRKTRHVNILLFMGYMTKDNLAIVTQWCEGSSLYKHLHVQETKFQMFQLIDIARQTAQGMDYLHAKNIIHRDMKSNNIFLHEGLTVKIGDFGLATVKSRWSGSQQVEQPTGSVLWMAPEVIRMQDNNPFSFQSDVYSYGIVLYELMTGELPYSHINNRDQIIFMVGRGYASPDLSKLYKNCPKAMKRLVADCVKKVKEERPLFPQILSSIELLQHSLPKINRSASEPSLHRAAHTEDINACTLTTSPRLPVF

SMILES	inhibition [1] [%]	inhibition [2] [%]	inhibition [3] [%]	inhibition [4] [%]	inhibition [5] [%]	inhibition [6] [%]	inhibition [7] [%]
FC(F)(F)c1cccc(-c2nn3ncccc3c2-c2ccnc(Nc3ccc4c(c3)OCCO4)n2)c1	-8.65	6.37	0.32	3.16	5.46	2.53	7.93
Nc1ncc(-c2cccc(S(N)(=O)=O)c2)c2scc(-c3ccc(F)c(Cl)c3)c12	-4.88	1.66	2.08	10.2	45.8	11.7	51.2
CCn1c(-c2nonc2N)nc2ccccc21	2.78	-0.13	1.55	6.41	8.23	5	13.7
COc1ccc(-c2oc3ncnc(N)c3c2-c2ccc(NC(=O)Nc3cc(C(F)(F)F)ccc3F)cc2)cc1	5.86	-1.07	2.91	6.22	15	5.81	16.8
NC(=O)c1sc(-n2cnc3ccc(C(F)(F)F)cc32)cc1OCc1ccccc1Br	-3.37	0.72	1.61	1.61	6.09	2.3	12.8
c1ccc(-c2nc3n(c2-c2ccc4c(c2)OCO4)CCC3)nc1	-1.34	0.9	0.56	1.19	3.89	2.25	3.64
COc1ccc(-c2nn3ncccc3c2-c2ccnc(Nc3ccc4c(c3)OCCO4)n2)cc1	-7.5	-0.42	-0.94	7.1	11.4	6.14	10.2
COc1ccc(-c2cc3c(N)ncnc3o2)cc1	-0.66	-0.28	0.08	0.9	3.63	1.45	2.82
Clc1ccc(-c2nn3ncccc3c2-c2ccnc(Nc3ccccc3)n2)cc1	-3.34	-3.75	1.51	1.23	5.86	3.01	8.26
COc1cc2c(cc1Nc1nc(Nc3ccsc3C(N)=O)c3cc[nH]c3n1)N(C(=O)CN(C)C)CCC2(C)C	-0.27	-1.47	2.28	90.7	98	85.4	93.9
CCn1c(-c2nonc2N)nc2c(C#CC(C)(C)O)nc(OC[C@H](N)c3ccccc3)cc21	-1.64	1.14	1.37	7.19	29.8	23.8	63.2
O=C(O[C@H]1CN[C@H](C#Cc2cc3ncnc(Nc4ccc(Cc5ccccc5)cc4)c3s2)C1)N1CCOCC1	0.23	-0.04	-0.2	1.27	2.6	2.35	3.96
CCn1c(-c2nonc2N)nc2cnc(Oc3cccc(NC(=O)c4ccc(N(C)C)cc4)c3)cc21	-4.15	0.85	0.95	2.37	6.56	5.49	27.4
CN1CCC(n2cnc(-c3ccc(F)cc3)c2-c2ccnc(N)n2)CC1	-4.14	3.88	0.94	0.66	1.74	1.6	9.24
O=C(Nc1n[nH]c2cc(-c3ccc(F)cc3)ccc12)C1CC1	-2.56	2.26	1.45	0.78	5.22	3.03	6.98
CCOc1ccc2c(-c3ccnc(Nc4cccc(C(F)(F)F)c4)n3)cnn2n1	-1.21	0.16	1.01	3.4	6.76	4.61	10.4
CCn1c(-c2nonc2N)nc2c(C#CC(C)(C)O)ncc(OC3CCNCC3)c21	1.95	2.02	1.93	0.26	6.79	3.92	12

SMILES	inhibition [1] [%]	inhibition [2] [%]	inhibition [3] [%]	inhibition [4] [%]	inhibition [5] [%]	inhibition [6] [%]	inhibition [7] [%]
COc1ccc(CNC(=O)c2ccc(-c3cc(-c4nnc(C)o4)ccc3C)cc2)cc1	-4.44	0.85	1.98	3.51	10.8	5.52	9.35
CCN1CCC(CC(=O)Nc2n[nH]c3nnc(-c4cccc(F)c4F)cc23)CC1	10.2	0.45	1.11	2.47	4.14	2.58	4.75
c1ccc(COc2ccc(Nc3ncnc4ccc(-c5ccco5)cc34)cc2)cc1	6.05	0.92	1.06	4.27	3.99	3.97	1.89
CN(C)CCOc1ccc(-c2nc(-c3ccncc3)c(-c3ccc4c(c3)CC/C4=N\O)[nH]2)cc1	69.9	-2.04	2.08	2.63	6.56	2.57	9.36
CCCN1CCC(c2ccc(Nc3nc(Nc4cc(F)ccc4C(N)=O)c4cc[nH]c4n3)c(OC)c2)CC1	17.1	3.12	3.69	85.5	89.7	79.9	64.4
COC(=O)c1sc(-n2cnc3cc(OC)c(OC)cc32)cc1OCc1ccccc1C(F)(F)F	3.19	-0.1	1.88	4.15	10.7	4.24	19.4
CC(C)COC(=O)c1ccc2c(c1)/C(=C/Nc1ccc(S(N)(=O)=O)cc1)C(=O)N2	0.2	2.68	0.81	7.28	22.7	23.3	64.1
CC(C)(CO)CNC(=O)c1ccc2c(c1)/C(=N/Nc1ccc(S(N)(=O)=O)cc1)C(=O)N2	-3.84	-1.23	-0.85	3.58	15	6.85	37.8
CCc1nn2ncccc2c1-c1ccnc(NC2CC2)n1	-3.3	1.42	1.5	0.11	4.02	1.77	4.72
CS(=O)(=O)CCNCc1coc(-c2ccc3ncnc(Nc4ccc(OCc5ccccc5)cc4)c3c2)c1	2.03	1.8	2.23	0.86	5.65	1.72	5.71
CN1CCC(n2cnc(-c3ccc(F)cc3)c2-c2ccnc(Nc3ccccc3)n2)CC1	-0.18	1.95	1.28	1.16	3.05	1.22	5.12
Fc1ccc(-c2nn3ccccc3c2-c2ccncc2)cc1	-9.31	2.69	0.14	1.66	3.74	1.38	4.57
CC(=O)Nc1cccc(C#Cc2cncnc2Nc2ccc(OCc3cccc(F)c3)c(Cl)c2)c1	1.55	-1.12	1.86	4.77	7.3	3.19	8.37
Fc1ccc(-c2nn3ncccc3c2-c2ccnc(Nc3ccc4c(c3)OCCO4)n2)cc1	-0.33	2.79	2.18	3.63	7.64	2.59	6.75
CCn1cc(-c2ccnc3[nH]ccc23)c(-c2cccc(NC(=O)Nc3ccc(OCc4ccccc4)cc3)c2)n1	-2.76	-0.99	-0.44	2.13	3.32	3.73	4
COc1cc(Nc2nccc(Nc3ccc4c(C)n[nH]c4c3)n2)cc(OC)c1OC	-9.69	-1.6	6.36	9.84	17.6	10.8	43.7

From ChEMBL document CHEMBL1961873, “Compounds: GSK PKIS; Assays: Nanosyn kinase panel” (2012)
